The record followed here is PubChem BioAssay (EPA / NIEHS).

Test [1] has as its target human Serotonin, 5-Hydroxytryptamine Receptor 6 (5HT6), HTR6 (gene 3362) (UniProt P50406). Kind of test: NVS_GPCR_h5HT6: NovaScreen (NVS) G Protein-Coupled Receptor Assay for human Serotonin, 5-Hydroxytryptamine Receptor 6 (5HT6) (AID 2283253). A digest of the protocol: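 Filter scintillation counting of radioligand displacement from HEK293-expressed 5HT6, 1 hour post-dose, with loss of signal relative to DMSO. Single 25 uM duplicates first, with concentration series for confirmation.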

The target of test [2] is human Serotonin, 5-Hydroxytryptamine Receptor 7 (5HT7), HTR7 (gene 3363) (UniProt P34969). Kind of test: NVS_GPCR_h5HT7: NovaScreen (NVS) G Protein-Coupled Receptor Assay for human Serotonin, 5-Hydroxytryptamine Receptor 7 (5HT7) (AID 2283255).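 Also: hits reduce specific radioligand binding relative to DMSO.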 As to the method:
(§1) NVS_GPCR_h5HT7 is a biochemical, single-readout assay that uses extracted gene-proteins from CHO in a cell-free assay. Measurements were taken 1 hour after chemical dosing in a 96-well plate.NVS_GPCR_h5HT7 is one of one assay component(s) measured or calculated from the NVS_GPCR_h5HT7 assay. It is designed to make measurements of radioligand binding, a form of binding reporter, as detected with scintillation counting signals by Filter-based radiodetection technology.Data from the assay component NVS_GPCR_h5HT7 was analyzed into 1 assay endpoint. This assay endpoint, NVS_GPCR_h5HT7, was analyzed in the positive analysis fitting direction relative to DMSO as the negative control and baseline of activity. […] Furthermore, this assay endpoint can be referred to as a primary readout, because the performed assay has only produced 1 assay endpoint. […]
(§2) Binding assays used specific radioligands (tritiated, iodinated) with non-radioactive competitive displacement ligands in agonist or antagonist protocols (as indicated) and various reference compounds and inhibitors to titrate specific binding to receptors and transporters. Most enzyme assays (CYPs, kinases, phosphatases, proteases, HDACs) used recombinant protein and specific substrates (fluorescence mostly, some colorimetric and radioactive) and inhibitors, followed by a biochemical separation of substrate and product. […]

Test [3] concerns the target human Adrenergic, Alpha 2c Receptor (Adra2C), ADRA2C (gene 152) (UniProt P18825). Kind of test: NVS_GPCR_hAdra2C: NovaScreen (NVS) G Protein-Coupled Receptor Assay for human Adrenergic, Alpha 2c Receptor (Adra2C) (AID 2283259). A digest of the protocol:
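Screened first in duplicate at 25 uM, with actives then run as concentration series. Membranes from Sf9 cells were exposed for 1 h, and displacement of radioligand was counted after filtration, using DMSO as baseline.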

For test [4], the target named is human Dopamine Receptor D4.4 (DRD4.4), DRD4 (gene 1815) (UniProt P21917). Nature of the test: NVS_GPCR_hDRD4.4: NovaScreen (NVS) G Protein-Coupled Receptor Assay for human Dopamine Receptor D4.4 (DRD4.4) (AID 2283264). A digest of the protocol: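 Filter-binding assay with a tritiated or iodinated ligand, cell-free receptor prepared from CHO, 1 hour. Loss of bound radioactivity versus DMSO; single 25 uM duplicate screen, then concentration-response for actives.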
Chain of human Dopamine Receptor D4.4 (DRD4.4), DRD4 (gene 1815) (P21917 whole entry, looked up): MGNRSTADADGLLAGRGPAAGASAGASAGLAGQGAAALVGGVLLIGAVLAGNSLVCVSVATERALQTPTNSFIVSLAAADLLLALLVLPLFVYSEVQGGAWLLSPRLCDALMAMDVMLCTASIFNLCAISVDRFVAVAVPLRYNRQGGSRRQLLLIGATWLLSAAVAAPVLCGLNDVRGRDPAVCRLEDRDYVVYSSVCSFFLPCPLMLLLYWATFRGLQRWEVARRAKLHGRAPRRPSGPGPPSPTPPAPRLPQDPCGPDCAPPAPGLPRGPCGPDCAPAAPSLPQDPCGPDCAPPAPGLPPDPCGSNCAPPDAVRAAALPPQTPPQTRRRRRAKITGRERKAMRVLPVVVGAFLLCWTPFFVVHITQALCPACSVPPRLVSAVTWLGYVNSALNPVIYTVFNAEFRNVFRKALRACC

The target in test [5] is human Dopamine Receptor D2 (DRD2), DRD2 (gene 1813) (UniProt P14416). Kind of test: NVS_GPCR_hDRD2s: NovaScreen (NVS) G Protein-Coupled Receptor Assay for human Dopamine Receptor D2 (DRD2) (AID 2283266). On the procedure: as §1, with “NVS_GPCR_hDRD2s” for “NVS_GPCR_h5HT7”, “1.5 hours” for “1 hour”, “plate.NVS_GPCR_hDRD2s” for “plate.NVS_GPCR_h5HT7”, “NVS_GPCR_hDRD2s,” for “NVS_GPCR_h5HT7,”
Chain of human Dopamine Receptor D2 (DRD2), DRD2 (gene 1813) (P14416 whole entry, looked up): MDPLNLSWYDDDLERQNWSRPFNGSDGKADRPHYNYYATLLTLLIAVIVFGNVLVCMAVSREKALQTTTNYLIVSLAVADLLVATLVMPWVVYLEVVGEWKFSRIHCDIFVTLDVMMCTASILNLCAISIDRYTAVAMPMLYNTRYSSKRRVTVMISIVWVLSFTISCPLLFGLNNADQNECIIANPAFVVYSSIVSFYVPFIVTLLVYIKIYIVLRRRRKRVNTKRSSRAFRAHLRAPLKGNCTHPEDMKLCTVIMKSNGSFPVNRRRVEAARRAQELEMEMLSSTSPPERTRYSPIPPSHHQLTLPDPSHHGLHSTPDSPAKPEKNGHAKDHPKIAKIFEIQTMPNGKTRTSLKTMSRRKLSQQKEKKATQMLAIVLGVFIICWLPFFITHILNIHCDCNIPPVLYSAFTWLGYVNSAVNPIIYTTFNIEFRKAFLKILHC
as §2

Test [6] concerns the target human Adenosine A1 Receptor (AdoRA1), ADORA1 (gene 134) (UniProt P30542). Kind of test: NVS_GPCR_hAdoRA1: NovaScreen (NVS) G Protein-Coupled Receptor Assay for human Adenosine A1 Receptor (AdoRA1) (AID 2283254). The method in brief:
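Hum. cortical membranes + radioligand, cmpd 1 h; filtration, scintillation count. Readout = decrease vs DMSO. Primary 25 uM dup; hits → conc. series.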

In test [7] the target is human Adrenergic, Alpha 2A Receptor (Adra2A), ADRA2A (gene 150) (UniProt P08913). Nature of the test: NVS_GPCR_hAdra2A: NovaScreen (NVS) G Protein-Coupled Receptor Assay for human Adrenergic, Alpha 2A Receptor (Adra2A) (AID 2283257). A digest of the protocol: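 Displacement of a specific radioligand from HT29 membrane protein was counted by filter scintillation after 1 h. Compounds were screened in duplicate at 25 uM, and actives were retested in concentration series. Fitting was positive-direction against DMSO.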
Chain of human Adrenergic, Alpha 2A Receptor (Adra2A), ADRA2A (gene 150) (P08913 whole entry, looked up): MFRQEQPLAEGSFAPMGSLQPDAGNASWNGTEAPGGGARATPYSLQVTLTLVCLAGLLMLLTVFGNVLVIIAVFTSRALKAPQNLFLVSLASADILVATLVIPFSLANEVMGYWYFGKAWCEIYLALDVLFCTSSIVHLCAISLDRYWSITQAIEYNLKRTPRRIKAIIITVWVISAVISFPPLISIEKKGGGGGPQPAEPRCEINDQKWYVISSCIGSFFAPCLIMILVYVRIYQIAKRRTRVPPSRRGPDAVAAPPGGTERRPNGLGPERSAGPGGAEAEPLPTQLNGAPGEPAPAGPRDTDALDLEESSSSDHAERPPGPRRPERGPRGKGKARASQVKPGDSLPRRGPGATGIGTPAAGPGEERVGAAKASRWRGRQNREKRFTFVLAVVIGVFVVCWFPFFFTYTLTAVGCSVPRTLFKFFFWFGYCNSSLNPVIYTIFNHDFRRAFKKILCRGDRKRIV

Test [8] addresses human Adrenergic, Beta 1 Receptor (Adrb1), ADRB1 (gene 153) (UniProt P08588). Nature of the test: NVS_GPCR_hAdrb1: NovaScreen (NVS) G Protein-Coupled Receptor Assay for human Adrenergic, Beta 1 Receptor (Adrb1) (AID 2283258). The method in brief:
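Membranes/protein extracted from human neuroepithelioma cells, radioligand competition binding read by filtration and scintillation 2 h post-dose. Single 25 uM duplicate screen, then concentration-response follow-up; DMSO as negative control.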

Test [9] concerns the target Beta-2 adrenergic receptor (Homo sapiens) (UniProt P07550). Kind of test: NVS_GPCR_hAdrb2: NovaScreen (NVS) G Protein-Coupled Receptor Assay for human Adrenergic, Beta 2 Receptor (Adrb2) (AID 2283261). A digest of the protocol: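 Compounds screened in duplicate at 25 uM, then actives in concentration series. Human beta-2 receptor from CHO material, cell-free; radioligand displacement after 1 h measured by filtration and scintillation against DMSO baseline.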

Records with an inconclusive call do not appear. The source made the active and inactive calls. The calls were made as follows: active = hit-call score of the fitted dose curve at least 0.9, where 1 is the maximum; inconclusive = response in the unintended direction; inactive = score below 0.9.

Chain of human Serotonin, 5-Hydroxytryptamine Receptor 6 (5HT6), HTR6 (gene 3362) (P50406 whole entry, looked up): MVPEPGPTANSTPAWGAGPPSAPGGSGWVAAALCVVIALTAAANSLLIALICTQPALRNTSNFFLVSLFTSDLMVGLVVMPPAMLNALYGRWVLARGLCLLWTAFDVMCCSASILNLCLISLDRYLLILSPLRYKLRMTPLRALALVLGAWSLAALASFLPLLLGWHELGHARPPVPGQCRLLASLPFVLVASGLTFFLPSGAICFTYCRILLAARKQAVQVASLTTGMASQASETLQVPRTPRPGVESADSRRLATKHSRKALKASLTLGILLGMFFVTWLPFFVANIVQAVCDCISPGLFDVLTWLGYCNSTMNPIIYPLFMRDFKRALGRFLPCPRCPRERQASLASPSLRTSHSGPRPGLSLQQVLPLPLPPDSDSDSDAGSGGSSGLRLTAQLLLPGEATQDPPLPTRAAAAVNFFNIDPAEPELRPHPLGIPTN
Chain of human Adrenergic, Alpha 2c Receptor (Adra2C), ADRA2C (gene 152) (P18825 whole entry, looked up): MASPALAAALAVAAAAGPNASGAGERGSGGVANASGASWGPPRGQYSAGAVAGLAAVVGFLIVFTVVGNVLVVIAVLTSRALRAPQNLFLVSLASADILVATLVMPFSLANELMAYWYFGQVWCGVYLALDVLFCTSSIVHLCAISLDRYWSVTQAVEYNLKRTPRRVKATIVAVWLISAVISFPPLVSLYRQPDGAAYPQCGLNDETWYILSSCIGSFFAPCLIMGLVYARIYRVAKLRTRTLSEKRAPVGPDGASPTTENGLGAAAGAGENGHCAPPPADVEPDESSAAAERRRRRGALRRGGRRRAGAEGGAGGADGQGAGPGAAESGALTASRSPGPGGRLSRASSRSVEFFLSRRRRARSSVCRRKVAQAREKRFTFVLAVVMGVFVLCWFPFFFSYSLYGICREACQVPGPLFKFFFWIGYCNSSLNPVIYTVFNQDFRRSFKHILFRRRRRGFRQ
Chain of human Adenosine A1 Receptor (AdoRA1), ADORA1 (gene 134) (P30542 whole entry, looked up): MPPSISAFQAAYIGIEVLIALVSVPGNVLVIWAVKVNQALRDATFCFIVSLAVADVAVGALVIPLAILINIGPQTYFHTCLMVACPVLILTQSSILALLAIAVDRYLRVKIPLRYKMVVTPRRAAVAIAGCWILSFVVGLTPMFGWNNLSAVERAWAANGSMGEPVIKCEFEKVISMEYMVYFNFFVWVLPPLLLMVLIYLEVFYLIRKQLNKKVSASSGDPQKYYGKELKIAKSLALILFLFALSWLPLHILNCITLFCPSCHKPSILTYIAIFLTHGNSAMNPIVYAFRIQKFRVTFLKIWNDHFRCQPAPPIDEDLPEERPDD
Chain of human Serotonin, 5-Hydroxytryptamine Receptor 7 (5HT7), HTR7 (gene 3363) (P34969 whole entry, looked up): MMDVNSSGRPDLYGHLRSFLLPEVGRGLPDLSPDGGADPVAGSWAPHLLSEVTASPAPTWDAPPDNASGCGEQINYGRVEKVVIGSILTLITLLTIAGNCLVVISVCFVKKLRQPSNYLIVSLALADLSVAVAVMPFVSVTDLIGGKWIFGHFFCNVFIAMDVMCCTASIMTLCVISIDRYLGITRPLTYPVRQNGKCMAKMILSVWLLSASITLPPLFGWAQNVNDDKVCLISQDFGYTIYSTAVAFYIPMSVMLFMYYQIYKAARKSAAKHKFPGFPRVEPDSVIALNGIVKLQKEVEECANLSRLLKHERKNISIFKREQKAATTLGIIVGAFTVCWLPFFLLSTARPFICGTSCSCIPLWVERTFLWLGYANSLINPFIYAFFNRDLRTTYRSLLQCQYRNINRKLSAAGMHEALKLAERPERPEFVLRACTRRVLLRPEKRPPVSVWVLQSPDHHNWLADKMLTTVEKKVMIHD
Chain of Beta-2 adrenergic receptor (Homo sapiens) (P07550 whole entry, looked up): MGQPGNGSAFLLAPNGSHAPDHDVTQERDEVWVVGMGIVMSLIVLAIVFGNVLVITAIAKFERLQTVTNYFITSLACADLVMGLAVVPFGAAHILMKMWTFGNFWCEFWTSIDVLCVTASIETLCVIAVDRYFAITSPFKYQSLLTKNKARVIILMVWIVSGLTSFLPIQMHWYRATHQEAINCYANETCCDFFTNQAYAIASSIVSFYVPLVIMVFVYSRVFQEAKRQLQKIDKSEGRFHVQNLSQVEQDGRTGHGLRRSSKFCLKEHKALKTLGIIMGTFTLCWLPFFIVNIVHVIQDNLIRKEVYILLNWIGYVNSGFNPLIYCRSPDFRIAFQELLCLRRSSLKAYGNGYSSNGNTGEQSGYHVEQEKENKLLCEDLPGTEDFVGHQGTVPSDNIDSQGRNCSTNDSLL
Chain of human Adrenergic, Beta 1 Receptor (Adrb1), ADRB1 (gene 153) (P08588 whole entry, looked up): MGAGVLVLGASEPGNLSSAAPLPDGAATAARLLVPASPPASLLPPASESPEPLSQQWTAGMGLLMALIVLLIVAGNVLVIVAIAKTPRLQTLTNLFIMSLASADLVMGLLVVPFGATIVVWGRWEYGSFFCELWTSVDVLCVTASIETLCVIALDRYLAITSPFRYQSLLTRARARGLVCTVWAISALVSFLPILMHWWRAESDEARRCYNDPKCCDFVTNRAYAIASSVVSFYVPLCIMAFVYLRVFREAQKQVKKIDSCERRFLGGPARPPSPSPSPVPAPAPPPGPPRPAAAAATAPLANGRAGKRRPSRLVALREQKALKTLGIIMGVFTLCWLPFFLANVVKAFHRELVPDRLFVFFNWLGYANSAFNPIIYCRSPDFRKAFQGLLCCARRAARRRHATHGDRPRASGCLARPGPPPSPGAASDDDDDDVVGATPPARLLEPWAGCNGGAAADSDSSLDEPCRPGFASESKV

As for `CC/C(=C(\c1ccccc1)c1ccc(OCCN(C)C)cc1)c1ccccc1`, the AC50 in test [1] was 6.32 µM (active); in test [2] it was 4.89 µM (active); in test [3], 9.54 µM (active). For the same compound, the result in test [4] and in test [5] was inactive.

For `O=C(c1ccc(OCCN2CCCCC2)cc1)c1c(-c2ccc(O)cc2)sc2cc(O)ccc12`, the concentration at half-maximal activity (AC50) in test [1] was 3.57 µM (active); in [2], 2.27 µM (active); in test [7], 9.52 µM (active); in test [8] it was 10.5 µM (active); in test [3], 2.78 µM (active); in test [9], 11.8 µM (active). The AC50 in [5] was 1.07 µM (active). The outcome in [6] was inactive.

`COc1ccc(C(C)=O)cc1`: in [6], the result was inactive.

Broadly, the AC50 is the concentration giving half of the maximal activity seen.
